A1 inh = inhibitors of the anti-apoptotic protein A1, read as caspase activation. caspase activation, % (concentration not given with the values). actives 0.066% (n = 330,000). MEF A1-2A-BIM cells, Caspase-Glo 3/7 luminescence, 3 h; percent of clofoctol response, vehicle zero;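 active = over half of replicate activation scores above 10%, or exactly half above 10 with the replicate mean above 10; inconclusive = replicate mean below 10 yet half the replicates above 10; inactive = over half of replicates below 10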
Beta apoptosis = blocks beta cell apoptosis. INS-1E cytokine-induced death, ATP luminescence, 48 h; percent of positive-control rescue, neutral wells zero. protection from apoptosis, % (concentration not given with the values). actives 0.8% (n = 300,000). AID 435005;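 active = Every replicate reaches about 75%, or at least half do and their mean reaches it too, limit read from the data; inconclusive = At least half of replicates reach the limit but their mean does not; inactive = Under half of replicates reach the limit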;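 note: 0% = cytokine-treated negative control wells and 100% = positive control rescue; higher means more ATP so stronger rescue from cytokine killing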
aSyn 5UTR inh = 5' untranslated region of α-synuclein, MLPCN primary screen. alpha-synuclein 5'UTR reporter, inhibitor activity. inhibition, % (tested at 7.5 µM). actives 0.82% (n = 300,000); in the data active = inhibition above about 60%; inconclusive = no clear call, values can overlap the other calls;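 note: H4 neuroglioblastoma cells stably carrying SNCA 5'UTR luciferase fusion; 0% = DMSO wells and 100% = positive control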
CSC inhib = blocks cancer stem cells; actives 1.1% (n = 300,000); cancer stem cell-like cells viability, luminescence; AID 2717; inhibition, % at 7.5 µM; in the data active = inhibition above about 75%; inconclusive = no clear call, values can overlap the other calls; tested in HMLE shEcad cells
Mdm2-MdmX inh = human Mdm2/MdmX binding inhibition; inhibition, % at 8 µM; O15151+Q00987; SaOS-2 split-luciferase Mdm2/MdmX complementation, luminescence; actives 3% (n = 330,000);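 active = inhibition of at least 50% at 8 µM in the primary screen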
Target sequence (O15151 whole entry, looked up): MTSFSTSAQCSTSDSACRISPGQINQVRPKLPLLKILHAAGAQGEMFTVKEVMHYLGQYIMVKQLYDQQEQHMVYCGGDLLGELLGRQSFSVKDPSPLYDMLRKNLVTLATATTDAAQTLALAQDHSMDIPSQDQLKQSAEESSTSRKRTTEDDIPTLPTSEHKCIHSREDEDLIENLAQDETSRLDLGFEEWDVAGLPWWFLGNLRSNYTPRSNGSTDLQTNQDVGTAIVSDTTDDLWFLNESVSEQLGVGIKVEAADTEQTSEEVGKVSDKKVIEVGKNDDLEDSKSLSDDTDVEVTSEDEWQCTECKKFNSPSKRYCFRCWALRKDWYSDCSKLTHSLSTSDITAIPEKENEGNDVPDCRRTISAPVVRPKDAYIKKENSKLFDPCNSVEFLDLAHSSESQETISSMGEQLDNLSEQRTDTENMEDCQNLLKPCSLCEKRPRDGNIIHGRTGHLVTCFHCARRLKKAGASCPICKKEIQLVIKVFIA
Target sequence (Q00987 whole entry, looked up): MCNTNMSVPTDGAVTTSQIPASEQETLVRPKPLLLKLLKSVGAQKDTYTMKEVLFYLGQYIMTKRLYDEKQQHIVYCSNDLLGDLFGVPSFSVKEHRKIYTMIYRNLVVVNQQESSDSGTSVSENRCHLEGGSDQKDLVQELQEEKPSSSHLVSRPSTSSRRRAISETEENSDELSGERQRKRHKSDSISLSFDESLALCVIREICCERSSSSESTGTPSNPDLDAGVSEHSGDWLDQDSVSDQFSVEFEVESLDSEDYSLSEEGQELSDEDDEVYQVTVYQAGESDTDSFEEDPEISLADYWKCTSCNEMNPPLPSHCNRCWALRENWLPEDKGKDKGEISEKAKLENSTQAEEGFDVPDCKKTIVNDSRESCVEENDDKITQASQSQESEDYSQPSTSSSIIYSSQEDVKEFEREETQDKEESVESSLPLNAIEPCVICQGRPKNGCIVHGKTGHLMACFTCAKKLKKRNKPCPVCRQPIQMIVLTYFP
Mdm2-MdmX conf = confirmation of human Mdm2/MdmX interaction inhibitors; shares compounds with Mdm2-MdmX inh; Mdm2-MdmX binding, luminescent assay; inhibition, % at 8 µM; actives 55% (n = 10,000); AID 489028; in the data active = inhibition above about 40%
Full FLuc ctr = counter-screen for Mdm2/MdmX inhibitors: full-length luciferase | shares compounds with Mdm2-MdmX inh | SaOS-2 full-length luciferase counterscreen, luminescence | inhibition, % at 8 µM | actives 77% (n = 6,200) | AID 504607;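 active = mean inhibition at 8 µM reaching about 37%, which flags the compound as non-specific, limit read from the data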;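 note: p53-null SaOS-2 cells with luciferase driven by a doxycycline-inducible promoter; compound on cells about two nights before reading with doxycycline added after day one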
* marks the source's active call; other numbers are inactive results; ? = inconclusive; · = no result given. Shown are actives, neighbours in structure and some others; about 4.1% of the full set was active somewhere.

SMILES	A1 inh	Beta apoptosis	aSyn 5UTR inh	CSC inhib	Mdm2-MdmX inh	Mdm2-MdmX conf	Full FLuc ctr
Cc1nc2ccccc2c(=O)n1/N=C/c1ccc(O)cc1O	-0.6	-5.3	-6.1	7.2	10.2	·	·
CN(C)CCCN(C(=O)CCSc1ccccc1)c1nc2cc3c(cc2s1)OCO3	-0.5	-12.0	2.5	24.7	53.1*	37.6	·
C/C(=N\NC(=O)c1cccc(Br)c1)c1ccccn1	0.1	104.9*	108.3*	138.8*	100.4*	63.2*	50.5*
Cc1ccc(NC(=S)NNC(=S)Nc2cccc(C(F)(F)F)c2)cc1	-0.2	14.2	-36.1	47.9	-8.2	·	·
Cc1sc2ncnc(N3CCC(C(=O)Nc4ccc(OC(F)F)c(Cl)c4)CC3)c2c1C	-0.1	4.2	·	63.7	27.0	·	·
O=C(/C=C/c1ccccc1)c1ccc2c(c1)OCO2	-2.2	-0.4	-206.3	9.0	-1.4	·	·
CC1CCc2nc3ccc(S(=O)(=O)N4CCC(C(=O)NC(C)c5ccccc5)CC4)cc3c(C(=O)O)c2C1 (stereo not given)	0.6	-4.4	-2.9	-9.1	21.7	·	·
O=C(NCC1CCCO1)C(c1ccncc1)N(Cc1cccs1)C(=O)Cn1nnc(-c2ccc(F)cc2)n1 (stereo not given)	-0.4	-10.6	19.2	-8.9	14.1	·	·
Cc1cc(=O)oc2c1ccc1oc(/C(=N/O)c3ccccc3)c(C)c12	0.3	10.3	23.6	41.9	57.9*	28.1	·
CCc1c(C(=O)NC2CCCc3ccccc32)[nH]c(C)c1C(C)=O (stereo not given)	-2.2	1.4	64.2*	22.0	84.6*	65.3*	51.5*
O=C(CN1C(=O)COc2ccccc21)NCCCN1CCOCC1	0.3	-7.4	10.3	-5.2	-14.9	·	·
CN(C)S(=O)(=O)c1ccc(C(=O)NCCC(=O)N2CCCC2)cc1	-0.2	1.6	-25.5	·	4.5	·	·
COc1ccccc1-c1nnc(NC(=O)c2ccc3c(c2)OCO3)s1	0.7	-4.8	44.6	0.6	90.3*	65.7*	84.8*
Cc1cc(C(C)(C)C)cc(C)c1COC(=O)CN1C(=O)NC2(CCCC2)C1=O	-0.1	3.9	·	55.6	-3.2	·	·
COc1ccc(OCc2cc(C(=O)NC3Cc4ccccc4C3)no2)c(Cl)c1	0.6	4.1	27.0	36.7	51.7*	70.5*	71.7*
CCC(C)NC(=O)Nc1ccc(Br)cc1 (stereo not given)	-2.0	3.0	-73.2	10.4	-6.1	·	·
CC1=NN(c2ccc(C(=O)O)cc2)C(=O)/C1=C/c1ccc(-c2ccccc2F)o1	0.4	-14.7	-88.1	31.7	8.9	·	·
O=C1c2cccc3c([N+](=O)[O-])ccc(c23)C(=O)N1CCc1ccccn1	-0.3	-5.3	-22.8	69.8	95.6*	8.8	·
CCOc1ccccc1N1CCN(C(=O)c2cc3ccccc3cc2OC)CC1	·	·	·	·	57.1*	80.0*	69.3*
N/C(=N\NS(=O)(=O)c1ccccc1C(F)(F)F)c1ccccn1	0.2	1.1	-2.3	5.3	4.9	·	·
COc1ccc2nc(N/C(N)=N/C(=S)Nc3cccc(C)c3)nc(C)c2c1	-0.3	-5.7	-2.2	29.1	36.7	·	·
COc1ccc(-c2n[nH]c(C(F)(F)F)c2-c2cc3ccccc3o2)c(O)c1	0.2	21.9	11.4	102.4*	80.6*	43.0*	47.0*
O=C(CCl)NC(Cc1ccccc1)c1ccccc1 (stereo not given)	-0.2	-3.3	?	2.0	73.6*	51.0*	44.0*
Oc1ccc(C[C@H]2CNCCN2CCCCC2CCCCC2)cc1	?	8.6	-6.2	2.9	71.7*	10.7	·
C/C(=N/NC(=O)c1ccc2c(c1)OCO2)c1ccc(Br)s1	-1.3	-0.1	-88.6	-4.5	-17.7	·	·
SMILES	A1 inh	Beta apoptosis	aSyn 5UTR inh	CSC inhib	Mdm2-MdmX inh	Mdm2-MdmX conf	Full FLuc ctr
O=C(Nc1ccc(Cl)cc1)Nc1nnc(CSCc2ccccc2Cl)s1	0.1	36.4	15.0	36.8	60.7*	15.4	·
N#Cc1c(Oc2ccc3ccccc3c2)sc(C(=O)c2ccccc2)c1N	-0.7	-9.5	-16.4	·	75.4*	26.4	·
CCN(CC)C(=O)/C(=C/c1cn(S(=O)(=O)N(C)C)c2ccccc12)NC(=O)c1ccc(OC)cc1	0.9	3.6	12.6	7.8	61.3*	23.6	·
C/C(=N\NC(=O)c1ccc(Cl)c(Cl)c1)c1ccc(Br)s1	-1.0	24.3	90.6*	-9.9	68.3*	55.2*	46.8*
CC(Sc1nnc(COc2ccc(Cl)cc2)n1Cc1ccco1)C(=O)N1CCNC1=O (stereo not given)	·	·	·	·	-0.8	·	·
CCOC(=O)N1CCN(C(=O)c2ccc(Cn3c(=S)[nH]c4cc(OCC)c(OCC)cc4c3=O)cc2)CC1	-0.8	13.7	34.5	7.6	54.2*	30.6	·
O=C(NCCN1CCOCC1)c1ccc2c(c1)N(Cc1cccc(F)c1)C(=O)c1ccccc1S2	0.7	4.4	2.5	7.0	7.8	·	·
c1ccc(C2=Nn3c(nnc3-c3ccncc3)SC2)cc1	0.6	-15.1	25.4	-8.0	·	·	·
COc1ccc([C@@H]2CC(=O)c3c(O)cc(O)cc3O2)cc1O	-2.5	0.6	·	2.1	2.2	·	·
COc1ccc(Cl)cc1NC(=O)CN(C)C(=O)/C=C/c1ccco1	0.0	5.2	·	11.0	6.6	·	·
Cc1ccccc1OCc1occc1C(=O)Nc1cccc(-n2cnnn2)c1	-0.2	14.8	-91.5	53.8	58.6*	47.0*	46.6*
CN(C)CCCN(C(=O)c1cc(-c2cccs2)nc2ccccc12)c1nc2ccc(F)cc2s1	-0.4	6.0	98.9*	102.9*	100.3*	56.6*	67.5*
CCCS(=O)(=O)c1c(S(=O)(=O)CCC)c2c(C)cccn2c1C(=O)N/N=C/c1cc(O)cc(O)c1	-0.1	65.4	10.5	132.5*	58.2*	57.0*	37.0*
COC(=O)Nc1ccc(S(=O)(=O)N2CCCCC2C(=O)O)cc1 (stereo not given)	0.2	-3.8	21.1	-15.8	19.4	·	·
CNCCCOc1ccc(C(C)(C)c2ccccc2)cc1	·	·	-21.7	·	·	·	·
CC(C)C[C@H]1CN=C(Nc2ccccc2)N1CC1CCC(C(C)(C)C)CC1 (stereo not given in full)	0.6	110.7*	·	78.6*	100.3*	38.6	20.5
O=C(CN1C(=O)NC2(CCCc3ccccc32)C1=O)NCC(F)(F)F (stereo not given)	-0.2	1.8	8.9	-7.3	0.2	·	·
O=C(NCc1cccnc1)c1ccc(COc2ccccc2Br)cc1	0.5	18.7	-25.7	29.4	10.6	·	·
COC(=O)[C@]1(Cc2ccccc2)N[C@H](c2ccc(-c3cccc(Cl)c3)cc2)[C@@H]2C(=O)N(C)C(=O)[C@@H]21	-0.5	-0.5	35.8	-1.0	54.8*	36.4	73.5*

Compound activity as filed in PubChem BioAssay.
